Compound activity as filed in PubChem.
Hits are enriched below; roughly 1.3% of the tested compounds scored in any of these assays.
KCNH2 WT inh = qHTS for Inhibitors of KCHN2 3.1: Wildtype qHTS; U2OS, BacMam KCNH2, thallium flux FluxOr; active compounds read low; activity change, % at 1.84 µM; 340,000 tested, 0.37% active; AID 720551, 2013;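 active means maximum activity change below -70%; inconclusive means maximum activity change between -70% and -50%; inactive means maximum activity change above -50%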; further: on the % scale 0 is the no-effect control and ±100 the full control effect
Target sequence (Q12809 whole entry, looked up): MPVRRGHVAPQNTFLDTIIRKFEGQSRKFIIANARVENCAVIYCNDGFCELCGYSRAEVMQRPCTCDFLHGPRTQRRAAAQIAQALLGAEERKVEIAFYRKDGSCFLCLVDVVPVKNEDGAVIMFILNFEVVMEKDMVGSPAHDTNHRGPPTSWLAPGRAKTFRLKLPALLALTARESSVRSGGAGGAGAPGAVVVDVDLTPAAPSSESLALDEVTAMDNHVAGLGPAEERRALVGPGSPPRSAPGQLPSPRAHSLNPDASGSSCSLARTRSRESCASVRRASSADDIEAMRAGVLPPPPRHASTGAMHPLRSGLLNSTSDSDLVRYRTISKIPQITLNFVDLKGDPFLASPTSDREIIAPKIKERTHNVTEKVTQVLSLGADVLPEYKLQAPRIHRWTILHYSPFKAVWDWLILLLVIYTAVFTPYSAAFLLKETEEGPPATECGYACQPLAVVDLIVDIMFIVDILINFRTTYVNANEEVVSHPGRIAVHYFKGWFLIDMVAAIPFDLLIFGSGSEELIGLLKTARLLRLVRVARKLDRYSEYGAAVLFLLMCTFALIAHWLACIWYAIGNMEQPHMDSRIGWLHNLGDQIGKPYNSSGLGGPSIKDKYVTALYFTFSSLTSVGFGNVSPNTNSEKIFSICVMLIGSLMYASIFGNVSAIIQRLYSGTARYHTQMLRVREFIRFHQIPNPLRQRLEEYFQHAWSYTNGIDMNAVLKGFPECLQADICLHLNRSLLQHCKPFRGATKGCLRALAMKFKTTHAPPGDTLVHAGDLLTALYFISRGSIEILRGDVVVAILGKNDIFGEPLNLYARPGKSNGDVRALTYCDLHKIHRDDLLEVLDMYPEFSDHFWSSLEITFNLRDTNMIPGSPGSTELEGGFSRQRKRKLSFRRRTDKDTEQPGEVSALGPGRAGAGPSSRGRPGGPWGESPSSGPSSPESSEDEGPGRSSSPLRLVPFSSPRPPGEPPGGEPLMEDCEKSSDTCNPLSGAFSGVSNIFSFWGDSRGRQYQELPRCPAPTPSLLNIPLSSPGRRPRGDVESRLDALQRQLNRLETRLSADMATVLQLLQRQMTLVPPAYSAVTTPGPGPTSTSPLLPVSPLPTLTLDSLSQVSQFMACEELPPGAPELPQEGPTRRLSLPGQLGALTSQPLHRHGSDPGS
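U2OS cells were transduced with wild-type KCNH2 virus (2.03 x 10^8 / mL) for 4 h at room temperature, then cultured overnight at 37 C. Thallium flux was read with FluxOr dye. Rate constants were normalized to DMSO controls.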
KCNH2 3.1 block = qHTS for Inhibitors of KCHN2 3.1: Mutant qHTS | AID 720553, 2013 | Potassium voltage-gated channel subfamily H member 2, brain isoform KCNH2 3.1 (human) | 340,000 tested, 0.95% active | U2OS KCNH2 3.1, thallium flux FluxOr; active compounds read low | activity change, % (tested at about 1.8 µM);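 active means maximum activity change below -70%; inconclusive means maximum activity change from -70% to -50%; inactive means maximum activity change above -50%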;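 further: thallium influx rate constant from kinetic fluorescence after stimulation buffer; on the % scale 0 is the no-effect control and ±100 the full control effect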
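Normalized rate constant (relative to positive and negative DMSO controls) derived from a 2 min kinetic fluorescence read after stimulation; U2OS cells expressing the 3.1 isoform via virus at 1.77 x 10^8 /mL.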
TRPV1 agonist = HTS Assay for Compounds that Act as Agonists of the Vanilloid Receptor 1; Transient receptor potential cation channel subfamily V member 1 (Homo sapiens), Q8NER1; TRPV1-expressing cells, Fluo-8 calcium influx, agonist mode; activation, % at 8.33 µM; 320,000 tested, 0.19% active; AID 540275, 2011; in the data active means activation above about 80%; inconclusive means between about 30% and that limit; further: 0% is about no effect
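Cells expressing TRPV1 were dye-loaded with Fluo-8 and read kinetically: 10 s baseline, 3 min after compound (agonist portion), then 2 min after EC20 capsaicin (allosteric enhancer portion). Calcium-bound dye fluorescence at 480/520 nm.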
TRPV1 potentiator = HTS Assay for Compounds that Act as Potentiators of the Vanilloid Receptor 1; AID 540277, 2011; Transient receptor potential cation channel subfamily V member 1 (Homo sapiens), Q8NER1; TRPV1-expressing cells, Fluo-8 calcium influx, capsaicin EC20 potentiation; potentiation, % at 8.33 µM; 320,000 tested, 0.02% active; in the data active means potentiation above about 80%; inconclusive means between about 30% and that limit; further: 0% is about no effect
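Fluo-8 calcium influx in TRPV1-expressing cells, kinetic read (ex 480/em 520 nm). Compound added and read 3 min for agonist activity, followed by capsaicin at EC20 final and 2 min further read for enhancement.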
Numbers without * were called inactive; ? = inconclusive; nt = no result shown.

SMILES	KCNH2 WT inh	KCNH2 3.1 block	TRPV1 agonist	TRPV1 potentiator
CCOC(=O)C1(CCOc2ccccc2)CCN(CC=C(C)C)CC1	20	-3	1	2
OC(CSc1ccccc1)CN1CCN(c2cccc(Cl)c2)CC1 (stereo unspecified)	-37	?	nt	nt
Cc1ccnc(NS(=O)(=O)c2ccc(NC(=O)c3cccc(Cl)c3)cc2)n1	10	1	nt	nt
C=CS(=O)(=O)N(Cc1ccc(Cl)c(Cl)c1)C[C@@H](O)CO	-15	5	nt	nt
Cc1cc(N2CCOCC2)nc2ccc(NC(=O)C3CCC(C)CC3)cc12 (stereo unspecified)	-14	-107*	0	5
N#Cc1ccc(CN2CCN(CC(=O)NCCc3ccc(Cl)cc3Cl)CC2)cc1	-79*	-80*	-2	0
CCOC(=O)N1CCC(Nc2cccc(SC)c2)CC1	33	-71*	-4	?
CCC(=O)N1CCN(c2ccc(Cl)cc2NC(=O)Cc2ccc(Cl)cc2)CC1	22	-75*	-7	5
Cc1ccc(-c2nnn(CC(=O)N(CC(=O)NC3CCCC3)c3ccc(F)cc3)n2)o1	-74*	6	1	5
CCCCn1c(N)c(N(C)C(=O)c2ccc(Br)o2)c(=O)[nH]c1=O	-1	-33	-2	-4
Cc1c(C(=O)N(C)C)c2ccc(Cl)cc2n1O	0	-107*	-6	2
Cn1c(SSc2ccc(-c3cccnc3)n2C)ccc1-c1cccnc1	-10	-19	nt	nt
O=C(c1ccc(-n2c(SCc3cccc(F)c3)nc3ccccc3c2=O)cc1)N1CCOCC1	4	-7	87*	-9
Cc1ccc(Cl)cc1N1CCN(S(=O)(=O)c2c(C)[nH]c(C)c2C(=O)N2CCCCC2)CC1	-13	15	8	2
COc1ccc(CNC(=O)CN(C(=O)c2snc(C(N)=O)c2N)c2ccccc2F)cc1	7	-17	4	-4
COc1cccc(NC(=O)CN2CCN(c3ccc(F)cc3)CC2)c1	2	-10	8	-1
CCOc1cccc(N2CCN(CCNC(=O)Nc3ccc(C)cc3)CC2)c1C	6	-93*	?	-10
COc1ccc(NC(=O)c2cc(Cl)ccc2NC(=O)c2ccco2)c(OC)c1	-82*	-70*	5	-3
CCCN(CCC)CCCNC(=S)Nc1ccc2nc(N3CCN(C)CC3)cc(C)c2c1	15	-109*	-1	2
CC1C(=O)N(Cc2cn(Cc3ccco3)nn2)CCS(=O)(=O)N1Cc1ccc(-c2ccncc2)cc1 (stereo unspecified)	6	5	nt	nt
CCC(Sc1nc2ccccc2[nH]1)C(=O)Nc1cc(C)on1 (stereo unspecified)	1	8	11	5
c1ccc(Cc2noc(CN3CCN(C4CCc5ccccc5C4)CC3)n2)cc1 (stereo unspecified)	34	-127*	8	11
Cc1ccccc1NC(=O)CN1C(=O)NC2(CCCCC2)C1=O	4	-25	0	5
CCOC(=O)c1c(C)[nH]c(C)c1S(=O)(=O)NCCN1CCN(c2ccccc2F)CC1	8	27	4	15
COCCCNC(=S)Nc1ccc2c(c1)OCCO2	-88*	12	-4	26
SMILES	KCNH2 WT inh	KCNH2 3.1 block	TRPV1 agonist	TRPV1 potentiator
CCOc1ccc(CN(C)CC(=O)NCc2ccc(F)cc2)cc1	?	-103*	?	-22
CC(C)NS(=O)(=O)c1ccc(NC(=S)NC(=O)c2ccc(-c3ccccc3)cc2)cc1	1	-75*	1	-8
O=C(Nc1ccc(S(=O)(=O)N2CCOCC2)cc1)c1ccc2c(c1)S(=O)(=O)c1ccccc1C2=O	0	-20	-4	-5
CCN1C(=O)[C@H]2[C@@H](c3ccc(-c4ccc5c(c4)OCO5)c(OC)c3)N[C@@](Cc3ccccc3)(C(=O)OC)[C@H]2C1=O	6	-111*	-4	-2
C/C(=N\Nc1ncnc2sc(C)c(C)c12)c1ccccn1	-73*	-8	88*	7
COc1cc2c(cc1OC)C(c1ccc(-c3ccc(Cl)cc3Cl)o1)=NCC2	-4	-115*	0	-2
CC(C)Cn1c(SCC(=O)N2CCOCC2)nc2ccccc2c1=O	-2	-1	?	-16
Cc1ccc2cc(C)c(SCC(=O)Nc3ccc(S(=O)(=O)N4CCCC4)cc3)nc2c1	-12	-100*	9	0
Cc1cc(N2CCN(c3nc(-c4ccccc4)cs3)CC2)c2ccccc2n1	-35	-79*	4	12
